TRPML1 ag: agonists of human TRPML1 channel; Q9GZU1; TRPML1-expressing cells, Ca2+ dye fluorescence, FDSS; activation, % (concentration not given with the values); actives 0.12% (n = 410,000); in the data active = activation above about 50%; inconclusive = mostly about 30% to 49%; also: 0% is about no effect
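Kinetic FDSS Ca2+ read in Tet-induced TRPML1-DL cells (ABD Ca8 dye plus quencher, 45-90 min RT loading): baseline, then compound, then 110 s agonist window; EC80 agonist 54-4 at 4uM final added afterwards for a 110 s antagonist window.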
TRPML1 blocker: human mucolipin-1 channel inhibition; Q9GZU1; TRPML1-inducible cells, Ca2+ dye fluorescence, FDSS; stronger effect = lower value; inhibition of EC80 agonist-evoked calcium signal; activity change, negative = inhibition, % (no concentration beside the values); actives 0.02% (n = 390,000); AID 624415; in the data active = activity change below about -50%; inconclusive = between about -30% and that limit;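 also: stimulus is agonist 54-4 at its EC80 concentration; % is scaled to controls: 0 for no effect and ±100 for the full control effect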
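Calcium fluorescence in TRPML1-DL cells induced overnight with Tet: a 110 s read after compound pin addition, then a 110 s antagonist read after challenge with 54-4 at 4 uM final (EC80).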
12-LOX inh: inhibitors of human 12S-lipoxygenase ALOX12 | purified 12hLO, xylenol orange hydroperoxide absorbance | actives 1.1% (n = 580,000) | Potency, µM (series often up to 108 µM), for inactives: top-dose activity change, negative = inhibition, usual class: inhibitors; also: potency is read from the fitted curve at half-maximal effect; % is scaled to controls: 0 for no effect and ±100 for the full control effect
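Hydroperoxide product was detected by ferrous iron/xylenol orange as the 573 to 405 nm absorbance ratio. Arachidonic acid at 40 uM (final) was turned over for 30 min at room temperature by 150 nM human 12hLO, pH 7.0 Hepes buffer, after 15 min compound preincubation.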
Vif-A3G inh: inhibitors of Vif-APOBEC3G interaction. HeLa A3G-eYFP + Vif (tagged APOBEC3G with the HIV-1 protein that degrades it), YFP fluorescence, overnight. actives 0.076% (n = 410,000). Potency, µM (doses to about 46.1 µM), without a hit: at the top dose activity, negative = active, actives largely listed as inhibitors. Q9HC16; also: potency is read from the fitted curve at half-maximal effect; % is scaled to controls: 0 for no effect and ±100 for the full control effect; nearly all actives have a fitted effect of over 60% in size
Target sequence (Q9HC16 whole entry, looked up): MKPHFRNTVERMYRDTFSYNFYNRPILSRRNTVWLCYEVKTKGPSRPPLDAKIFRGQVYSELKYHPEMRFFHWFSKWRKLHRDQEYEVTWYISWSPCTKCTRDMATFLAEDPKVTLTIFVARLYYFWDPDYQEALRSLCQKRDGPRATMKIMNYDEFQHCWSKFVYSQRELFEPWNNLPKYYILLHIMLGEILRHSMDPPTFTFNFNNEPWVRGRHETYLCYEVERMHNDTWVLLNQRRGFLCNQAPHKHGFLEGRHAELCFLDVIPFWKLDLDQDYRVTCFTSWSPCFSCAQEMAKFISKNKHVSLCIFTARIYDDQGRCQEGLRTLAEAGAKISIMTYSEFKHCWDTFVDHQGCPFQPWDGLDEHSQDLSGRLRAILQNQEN
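HeLa cells stably expressing Vif and C-terminally eYFP-tagged A3G, seeded overnight at 37 deg C, then exposed to compound by pintool overnight at 37 deg C. Rise in yellow fluorescence (Ex 488/Em 500-530, Acumen) marks blocked Vif-driven A3G degradation.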
GRP78 ERSR act: induces the endoplasmic reticulum stress response in human glioma cells; U87-MG GRP78 promoter luciferase reporter, 16 h; Potency, µM, inactives show top-dose activation, actives largely listed as activators; actives 0.02% (n = 420,000); AID 602332; also: potency is read from the fitted curve at half-maximal effect; series mostly up to about 76 µM; % of control where 0% means no effect; nearly all actives have a fitted effect of over 35% in size
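Stably transfected U87-MG human glioma cells carrying a GRP78-based luminescent sensor were seeded at 1000 cells/well, pin-dosed with compounds and incubated 16 h. Luciferase reagent was then added, and end-point luminescence was read after 10 min at room temperature.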
Vif-A3F inh: inhibitors of Vif-A3F interaction; HeLa A3F-eYFP + Vif (tagged APOBEC3F with the HIV-1 protein that degrades it), YFP fluorescence increase; Potency, µM (top dose mostly 46.1 µM), without a hit: at the highest dose activity, negative = active; actives 0.2% (n = 390,000); AID 602313; also: potency is read from the fitted curve at half-maximal effect; % of control where 0% means no effect; nearly all actives have a fitted effect of over 65% in size
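HeLa cells stably expressing A3F-eYFP plus Vif, plated and incubated overnight at 37 deg C, then exposed to compounds overnight at 37 deg C. Blocked degradation read as raised yellow fluorescence (Ex 488/Em 500-530).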
* marks the source's active call; other numbers are inactive results; ? = inconclusive; · = not tested or not shown; ! = not active in a repeat. In the library only some 1.3% were active in any assay of this set; here they are far more common. Unless noted, calls follow the shape of the dose curve; as a rule, active = well fitted curve in the direction sought with a large enough effect; inconclusive = small, poorly fitted or top-dose-only effect, or another doubt; inactive = no such curve, though single readings can be large; an effect the other way counts as inactive or inconclusive.

SMILES | TRPML1 ag | TRPML1 blocker | 12-LOX inh | Vif-A3G inh | GRP78 ERSR act | Vif-A3F inh
CCCCOc1nc2ccccc2nc1NS(=O)(=O)c1ccc(F)cc1 | 1 | -1 | 0% | -25% | 3% | 10µM*
COc1ccc(/C=N/n2c(-c3ccc(C)cc3)n[nH]c2=S)cc1OC | 4 | -22 | 10µM* | -3% | -6% | 1%
O=S(=O)([N-]c1nc2ccccc2nc1-[n+]1ccccc1)c1ccccc1 | 0 | -5 | ? | 1% | -4% | ?
CC12CC3(C)CC(CN)(C1)CC(CCN)(C2)C3 | · | · | -21% | · | · | ·
C/C(=N/Nc1ccc(S(N)(=O)=O)cc1[N+](=O)[O-])c1ccccc1Br | · | · | 35µM* | · | · | ·
CC(=O)NC(C)c1cc(Cl)c2cccnc2c1O (stereo not drawn) | · | · | -15% | ? | -1% | ?
COc1ccc(CN2CCN(C(=O)c3cccc4ccccc34)CC2)cc1OC | 1 | 7 | 37% | 3% | -4% | -2%
CCCN1C(=O)[C@@H]2[C@@H](CCN2C(=O)CSCC(=O)O)N(Cc2cccs2)C1=O | · | · | 32µM* | · | · | ·
CC(=O)NC(c1cccs1)c1cc(F)c2cccnc2c1O (stereo not drawn) | · | · | ? | ? | -3% | 10µM*
CN(C)c1ccc(/C=C(\C#N)c2nc3ccccc3c(=O)[nH]2)cc1 | 4 | -5 | -12% | ? | 3% | 5µM*
COc1ccc(C(OCC(O)CNCCc2ccc(S(N)(=O)=O)cc2)c2ccc(OC)cc2)cc1 (stereo not drawn) | 0 | -7 | 0% | -10% | 5% | 6%
Oc1ccc(C2(c3ccc(O)cc3)CCCC2)cc1 | · | · | 35µM* | · | · | ·
Cc1nc(NS(=O)(=O)c2ccccc2)sc1NC(=O)Nc1ccc(Cl)cc1 | 0 | 17 | 40µM* | 3% | 6% | 5%
CCOc1ccc(CSCCNC(=S)Nc2ccccc2)cc1 | 0 | -8 | 45µM* | 0% | -2% | ?
CC(=O)Nc1ccc(S(=O)(=O)Nc2nc3ccccc3nc2Nc2cccc(C)c2)cc1 | · | · | -5% | · | · | ·
O=C(NC1CC1)C(Sc1cccc(C(F)(F)F)c1)c1ccccc1 (stereo not drawn) | · | · | -19% | · | · | ·
O=C(c1nn(Cc2ccccc2)c(=O)c2ccccc12)N1CCCSc2ccccc21 | · | · | -14% | · | · | ·
CCCn1c(=O)n(CC(=O)NCc2nnc3n2CCCCC3)c2ccccc21 | · | · | 35% | · | · | ·
Cc1ccc(C)c(NC(=S)N/N=C2/CCCCc3ccccc32)c1 | 1 | 22 | 50µM* | 4% | -5% | 2%
O=C(Cc1ccc(Cl)cc1)N1CCN(c2ccccc2)CC1 | 0 | -10 | ? | -1% | 5% | -5%
Cc1nc2nc(NCc3ccc(Cl)cc3)[nH]n2c(=O)c1C | · | · | 45% | · | · | ·
COc1cc(Br)cc(CN2CCN(C/C=C/c3ccccc3)CC2)c1O | 2 | 14 | 14µM* | 2% | -2% | -2%
CCOc1ccc(NC(=S)Nc2ccc(OC)cc2)cc1 | -1 | 18 | ? | 2% | 2% | -1%
COc1cc(OC)cc(C(=O)/C(=C\c2ccncc2)c2nc3ccccc3o2)c1 | · | · | 28µM* | · | · | ·
COc1cccc(-n2c(Cc3cc(=O)[nH]c(=O)[nH]3)nnc2SCC(=O)N2CCCCC2)c1 | 0 | -2 | 8.9µM* | 2% | -2% | 0%
SMILES | TRPML1 ag | TRPML1 blocker | 12-LOX inh | Vif-A3G inh | GRP78 ERSR act | Vif-A3F inh
CC(=O)Nc1ccc(S(=O)(=O)Nc2nc3ccccc3nc2Nc2cccc(Cl)c2)cc1 | · | · | 16µM* | · | · | ·
O=C(NCCOc1ccccc1)c1cccc2c1C(=O)c1ccc(Cl)cc1S2(=O)=O | 1 | 16 | 2% | 0% | 3% | -1%
Cc1ccc(CCN2CCC3(Cc4ccccc4CNC3=O)C2)cc1 (stereo not drawn) | · | · | 13µM* | · | · | ·
COc1ccc(-c2nn(-c3ccc(F)cc3)c(OC(C)=O)c2-c2ccc(NC(C)=O)cc2)cc1OC | · | · | 11µM* | · | · | ·
COc1ccc(OCC(=O)N/N=C2\CCCCc3ccccc32)cc1 | 3 | 17 | 9% | 0% | -3% | 1%
O=C(C1CCCN(Cc2ccccc2)C1)N1CCCCC1 (stereo not drawn) | -1 | 5 | ? | -4% | -2% | 9%

Assay outcomes (PubChem)
